Data taken from the supplement of paper PMC11732987, “Enantioselective OTUD7B fragment discovery through chemoproteomics screening and high-throughput optimisation” (Communications Chemistry, 2025).

Key:
Experiment in all cases: log2 ratio of Biotin-Ahx-Ub-VS probe labelling (fragment/DMSO); higher = less target engagement (more negative = stronger competition), active = hit call of the paper (q ≤ 0.05, log2 ratio ≤ -1)
Conditions in all cases: compound concentration: 200 uM; treatment time: 3 h
ALG13 = target: T1, ALG13 (UniProt Q9NP73)
T1 sequence (whole entry): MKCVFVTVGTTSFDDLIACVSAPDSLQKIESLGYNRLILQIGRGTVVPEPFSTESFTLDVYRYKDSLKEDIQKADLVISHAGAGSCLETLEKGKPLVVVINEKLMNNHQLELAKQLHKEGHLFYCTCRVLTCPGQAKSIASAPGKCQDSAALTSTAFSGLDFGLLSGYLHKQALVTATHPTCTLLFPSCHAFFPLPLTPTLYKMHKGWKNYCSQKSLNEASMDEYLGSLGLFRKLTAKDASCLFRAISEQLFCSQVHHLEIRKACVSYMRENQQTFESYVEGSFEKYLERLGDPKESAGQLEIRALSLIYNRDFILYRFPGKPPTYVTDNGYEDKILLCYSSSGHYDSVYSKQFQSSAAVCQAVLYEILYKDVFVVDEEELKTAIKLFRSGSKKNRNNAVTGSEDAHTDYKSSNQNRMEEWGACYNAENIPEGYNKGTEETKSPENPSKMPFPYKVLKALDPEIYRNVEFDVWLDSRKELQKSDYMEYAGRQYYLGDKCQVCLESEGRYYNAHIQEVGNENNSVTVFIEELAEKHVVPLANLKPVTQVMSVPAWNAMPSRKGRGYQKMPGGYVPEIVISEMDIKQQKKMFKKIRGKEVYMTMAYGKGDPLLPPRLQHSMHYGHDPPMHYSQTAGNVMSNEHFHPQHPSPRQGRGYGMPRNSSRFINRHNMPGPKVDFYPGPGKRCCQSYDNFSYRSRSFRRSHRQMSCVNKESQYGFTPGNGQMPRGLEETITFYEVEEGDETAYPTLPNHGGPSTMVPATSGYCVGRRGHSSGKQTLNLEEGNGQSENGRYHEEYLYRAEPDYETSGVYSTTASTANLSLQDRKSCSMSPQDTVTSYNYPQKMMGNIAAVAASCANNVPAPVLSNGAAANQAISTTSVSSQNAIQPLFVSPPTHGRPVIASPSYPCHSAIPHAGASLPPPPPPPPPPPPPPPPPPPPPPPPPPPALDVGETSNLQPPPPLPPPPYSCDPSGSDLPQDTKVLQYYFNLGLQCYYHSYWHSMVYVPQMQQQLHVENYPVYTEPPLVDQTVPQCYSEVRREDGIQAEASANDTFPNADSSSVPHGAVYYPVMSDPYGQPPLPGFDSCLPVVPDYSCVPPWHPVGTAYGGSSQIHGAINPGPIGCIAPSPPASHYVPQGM
In short: (§1)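 Lysate from HEK293T cells, 495 µg per sample in Tris/CHAPS/IGEPAL buffer with protease inhibitors, was treated for 3 h in triplicate with fragment at 200 µM or vehicle. Biotin-Ahx-Ub-VS was next added at 0.5 µM final for 1 h. The labelled DUBs were enriched with NeutrAvidin, digested with LysC and trypsin, and run by diaPASEF LC-MS/MS, with values given as average log2 fragment/vehicle ratios by unpaired t-test on global-median-normalised Spectronaut quantities of proteins with ≥2 unique peptides.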

ATXN3 = ATXN3 (UniProt P54252)
In short: as §1

BAP1 = target: T2, BAP1 (UniProt Q92560)
T2 sequence (whole entry): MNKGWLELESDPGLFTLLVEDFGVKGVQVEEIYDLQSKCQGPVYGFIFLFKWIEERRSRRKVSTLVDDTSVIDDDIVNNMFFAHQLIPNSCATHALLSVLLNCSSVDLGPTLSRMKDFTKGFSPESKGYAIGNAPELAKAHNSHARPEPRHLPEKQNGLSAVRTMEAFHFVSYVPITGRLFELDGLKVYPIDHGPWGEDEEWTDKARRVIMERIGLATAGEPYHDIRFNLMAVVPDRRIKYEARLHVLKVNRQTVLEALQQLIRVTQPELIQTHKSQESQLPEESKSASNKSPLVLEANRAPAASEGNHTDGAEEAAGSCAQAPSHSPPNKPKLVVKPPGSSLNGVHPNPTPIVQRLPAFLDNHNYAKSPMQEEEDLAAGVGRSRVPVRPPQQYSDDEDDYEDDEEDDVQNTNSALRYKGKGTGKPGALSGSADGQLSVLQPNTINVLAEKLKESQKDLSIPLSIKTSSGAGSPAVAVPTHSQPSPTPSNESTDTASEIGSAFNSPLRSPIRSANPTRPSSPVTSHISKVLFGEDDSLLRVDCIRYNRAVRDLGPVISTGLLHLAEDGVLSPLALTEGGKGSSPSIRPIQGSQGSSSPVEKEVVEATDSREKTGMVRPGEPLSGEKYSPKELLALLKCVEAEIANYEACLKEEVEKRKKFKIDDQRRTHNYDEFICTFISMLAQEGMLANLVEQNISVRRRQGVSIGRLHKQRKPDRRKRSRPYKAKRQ
In short: as §1

EIF3F = EIF3F (UniProt O00303)
In short: as §1

EIF3H = EIF3H (UniProt O15372)
In short: as §1

FAM105A = target: T3, FAM105A (UniProt Q9NUU6)
T3 sequence (whole entry): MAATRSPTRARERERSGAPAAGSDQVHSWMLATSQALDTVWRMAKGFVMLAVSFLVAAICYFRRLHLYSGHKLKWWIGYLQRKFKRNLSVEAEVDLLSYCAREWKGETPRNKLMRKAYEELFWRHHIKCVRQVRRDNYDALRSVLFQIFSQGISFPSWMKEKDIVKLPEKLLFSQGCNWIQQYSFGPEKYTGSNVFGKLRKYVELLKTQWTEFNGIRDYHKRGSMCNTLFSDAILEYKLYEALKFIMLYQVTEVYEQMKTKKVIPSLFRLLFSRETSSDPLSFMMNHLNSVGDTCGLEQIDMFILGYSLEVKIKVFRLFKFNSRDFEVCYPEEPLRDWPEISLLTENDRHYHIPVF
In short: as §1

OTUB1 = OTUB1 (UniProt Q96FW1)
In short: as §1

OTUD4 = target: T4, OTUD4 (UniProt Q01804)
T4 sequence (whole entry): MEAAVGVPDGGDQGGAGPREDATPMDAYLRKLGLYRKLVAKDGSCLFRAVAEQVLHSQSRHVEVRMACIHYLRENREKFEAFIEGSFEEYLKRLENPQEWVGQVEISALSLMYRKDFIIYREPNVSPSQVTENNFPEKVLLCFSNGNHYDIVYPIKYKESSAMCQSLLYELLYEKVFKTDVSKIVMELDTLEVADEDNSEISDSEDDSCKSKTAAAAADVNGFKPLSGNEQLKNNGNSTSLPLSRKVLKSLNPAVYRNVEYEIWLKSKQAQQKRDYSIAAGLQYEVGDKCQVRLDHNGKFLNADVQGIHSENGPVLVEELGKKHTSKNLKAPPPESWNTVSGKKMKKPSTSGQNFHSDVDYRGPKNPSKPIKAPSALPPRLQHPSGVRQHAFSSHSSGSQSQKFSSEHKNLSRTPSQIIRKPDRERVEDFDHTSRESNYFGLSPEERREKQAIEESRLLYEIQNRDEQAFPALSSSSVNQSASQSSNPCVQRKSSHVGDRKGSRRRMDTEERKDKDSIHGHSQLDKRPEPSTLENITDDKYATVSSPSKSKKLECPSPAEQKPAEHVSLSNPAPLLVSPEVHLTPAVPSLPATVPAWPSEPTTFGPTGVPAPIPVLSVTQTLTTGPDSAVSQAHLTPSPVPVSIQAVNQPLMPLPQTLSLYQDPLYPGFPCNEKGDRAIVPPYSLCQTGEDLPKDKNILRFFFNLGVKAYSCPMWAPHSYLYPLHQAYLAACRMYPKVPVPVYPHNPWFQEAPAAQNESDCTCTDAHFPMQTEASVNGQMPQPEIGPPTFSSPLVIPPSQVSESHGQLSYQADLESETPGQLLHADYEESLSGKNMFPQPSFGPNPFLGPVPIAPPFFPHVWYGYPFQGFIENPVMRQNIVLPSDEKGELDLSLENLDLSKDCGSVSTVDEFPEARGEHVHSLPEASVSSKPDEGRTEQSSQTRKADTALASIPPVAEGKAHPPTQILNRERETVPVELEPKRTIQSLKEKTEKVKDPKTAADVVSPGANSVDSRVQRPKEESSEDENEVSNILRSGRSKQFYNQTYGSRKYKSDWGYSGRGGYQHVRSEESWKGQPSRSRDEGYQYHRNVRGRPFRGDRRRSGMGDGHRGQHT
In short: as §1

OTUD5 = target: T5, OTUD5 (UniProt Q96G74)
T5 sequence (whole entry): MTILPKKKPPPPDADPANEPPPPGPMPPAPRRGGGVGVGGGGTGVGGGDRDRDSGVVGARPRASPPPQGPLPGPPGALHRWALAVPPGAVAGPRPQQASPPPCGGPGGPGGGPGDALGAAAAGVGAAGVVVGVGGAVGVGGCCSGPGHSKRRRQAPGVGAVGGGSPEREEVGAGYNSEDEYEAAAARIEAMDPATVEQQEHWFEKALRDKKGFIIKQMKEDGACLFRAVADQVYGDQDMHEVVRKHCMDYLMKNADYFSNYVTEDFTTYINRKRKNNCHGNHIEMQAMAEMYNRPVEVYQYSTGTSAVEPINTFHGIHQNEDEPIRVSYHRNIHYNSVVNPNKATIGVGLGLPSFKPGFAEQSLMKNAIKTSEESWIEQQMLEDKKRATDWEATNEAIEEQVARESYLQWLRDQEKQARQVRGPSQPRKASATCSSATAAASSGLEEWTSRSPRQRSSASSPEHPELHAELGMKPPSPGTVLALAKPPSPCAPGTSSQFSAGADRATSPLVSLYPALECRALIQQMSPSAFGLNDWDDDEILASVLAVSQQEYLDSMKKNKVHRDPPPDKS
In short: as §1

Measured: log2 ratio of Biotin-Ahx-Ub-VS probe labelling

Sequence of ATXN3 (P54252 whole entry): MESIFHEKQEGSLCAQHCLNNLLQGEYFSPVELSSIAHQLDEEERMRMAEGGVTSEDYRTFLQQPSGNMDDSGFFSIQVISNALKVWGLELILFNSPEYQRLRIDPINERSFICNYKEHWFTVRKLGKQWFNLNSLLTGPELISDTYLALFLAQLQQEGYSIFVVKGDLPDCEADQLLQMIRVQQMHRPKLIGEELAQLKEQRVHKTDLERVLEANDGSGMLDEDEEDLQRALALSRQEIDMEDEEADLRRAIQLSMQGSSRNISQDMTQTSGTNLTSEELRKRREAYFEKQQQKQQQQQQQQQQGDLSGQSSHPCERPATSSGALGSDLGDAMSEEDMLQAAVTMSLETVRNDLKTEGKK
Sequence of EIF3F (O00303 whole entry): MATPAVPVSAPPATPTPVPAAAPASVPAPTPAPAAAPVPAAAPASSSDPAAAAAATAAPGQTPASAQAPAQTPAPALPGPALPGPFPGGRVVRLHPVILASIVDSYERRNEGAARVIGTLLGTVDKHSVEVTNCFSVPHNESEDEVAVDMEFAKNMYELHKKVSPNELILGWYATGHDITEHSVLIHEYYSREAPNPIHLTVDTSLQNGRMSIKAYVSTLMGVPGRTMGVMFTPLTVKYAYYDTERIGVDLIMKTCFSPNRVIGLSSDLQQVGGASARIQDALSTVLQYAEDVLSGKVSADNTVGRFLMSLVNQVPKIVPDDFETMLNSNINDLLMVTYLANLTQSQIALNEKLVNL
Sequence of EIF3H (O15372 whole entry): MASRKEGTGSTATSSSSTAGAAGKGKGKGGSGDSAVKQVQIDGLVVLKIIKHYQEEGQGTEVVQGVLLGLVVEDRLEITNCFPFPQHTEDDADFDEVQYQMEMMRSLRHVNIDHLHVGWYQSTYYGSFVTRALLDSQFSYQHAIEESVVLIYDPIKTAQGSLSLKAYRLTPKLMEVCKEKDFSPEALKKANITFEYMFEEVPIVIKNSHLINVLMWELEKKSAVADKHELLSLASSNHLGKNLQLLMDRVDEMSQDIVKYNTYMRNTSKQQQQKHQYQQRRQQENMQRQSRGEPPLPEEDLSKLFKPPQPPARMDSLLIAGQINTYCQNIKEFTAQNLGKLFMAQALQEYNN
Sequence of OTUB1 (Q96FW1 whole entry): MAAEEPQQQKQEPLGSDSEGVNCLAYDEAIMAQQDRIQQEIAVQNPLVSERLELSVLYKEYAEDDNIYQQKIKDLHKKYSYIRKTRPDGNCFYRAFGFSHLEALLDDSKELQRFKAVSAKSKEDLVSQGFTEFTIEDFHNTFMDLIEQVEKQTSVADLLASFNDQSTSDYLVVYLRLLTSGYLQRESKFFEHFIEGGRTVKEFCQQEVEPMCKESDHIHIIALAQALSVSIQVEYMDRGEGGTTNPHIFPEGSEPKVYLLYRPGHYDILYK

O=C(CCl)N1CCOCCC1c1ccccc1 (centres undefined)
inactive: ALG13 -0.00764 | ATXN3 0.117 | BAP1 -0.446 | EIF3F -0.267 | EIF3H 0.204 | FAM105A 0.0466 | OTUB1 -0.0821 | OTUD4 -0.0459 | OTUD5 0.0776
